These results are taken from PubChem BioAssay (NCI).

Common to all, as to experiment: NCI-60 one-dose screen, 48 h (100 = growth as untreated, 0 = no growth, -100 = all killed)
Common to all, as to settings: 10 µM unless noted

Experiment [1] relates to SK-MEL-2 melanoma.
Experiment [2] deals with EKVX NSCLC.
Experiment [3] relates to SN12C renal.
Experiment [4] has as its system UO-31 renal.
Experiment [5] relates to TK-10 renal.
The test system of experiment [6] is ACHN renal.
For experiment [7], the system named is CAKI-1 renal.
Experiment [8] has as its system A498 renal.
For experiment [9], the system named is CCRF-CEM leukemia.
In experiment [10] the test system is MOLT-4 leukemia.

This is part of a sample that, as a whole, favours compounds with a hit. Of some 83,000 tested, about 20% had one in any assay.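 How to read the values: 0–100, growth inhibition (40 = 60% inhibited); 0, no net growth; -100 to 0, cell death (-40 = 40% of starting cells died; -100 = all dead).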 Unmarked numbers belong to inactive results. The source made the active and inactive calls. How the source made its calls: active means growth percent below 10; inactive means the rest.

Consider `Cn1c2ccccc2c2c3c(c4c5ccccc5[nH]c4c21)C(=O)N(N)C3=O`, for which the growth is 99.7% in [1]; 77.3% in [2]; 52.2% in experiment [3]; 34.8% in experiment [4]; 82.5% in [5]; 14.2% in experiment [6]. The growth in experiment [7] is 30.7%; in experiment [8], 60%; in experiment [9], 26.4%; in experiment [10], 21.1%.

For the molecule `CN(C)CCOc1ccc(-c2nc3ccc(-c4nc5ccc(N6CCN(C)CC6)cc5[nH]4)cc3[nH]2)cc1`, the growth in [1] is 25.7%; in experiment [2], 83.6%; in [3], 63.5%; in experiment [4], 103%; in experiment [5], 90.7%; in experiment [6], 111%. The growth was 89.6% in experiment [7], 35.3% in experiment [8], 85.4% in experiment [9] and 92% in experiment [10].

Take `CCCCCCCCCCCCCCCC(=O)OCC1OC(n2cnc3c(=S)nc(N)[nH]c32)C(OC(=O)CCCCCCCCCCCCCCC)C1OC(=O)CCCCCCCCCCCCCCC` (stereo not given): the growth in [1] is 54.7%; in [2], 48.6%; in experiment [3], 84.2%; in experiment [4] it was 50%; in experiment [5], 35.7%; in experiment [6], 75%. Moreover, the growth is 49.4% in [7], 116% in experiment [8], 15.9% in experiment [9] and -24% (active) in [10].

Take `O=C1/C(=C\c2cn(C(=O)c3ccc(Cl)cc3)c3ccccc23)c2ccccc2N1c1c(Cl)cccc1Cl`: the growth in experiment [1] is 103%; in [2], 97.8%; in experiment [3], 89.5%; in [4], 77%; in [5] it was 119%; in experiment [6], 97.6%. Moreover, the growth is 86.4% in experiment [7], 103% in experiment [8], 111% in experiment [9] and 89.6% in [10].

Consider `NC(N)=Nc1ccc(S(=O)(=O)O)cc1`, for which the growth was 107% in experiment [1]; 110% in experiment [2]; 90.8% in [3]; 94.6% in experiment [4]; 108% in experiment [5]; 93% in experiment [6]. Further, the growth in experiment [7] was 115%; in experiment [8] it was 97.8%; in experiment [9], 108%; in experiment [10] it was 85.2%.

For `Cn1c(=O)c2c(ncn2CC[N+](C)(C)C)n(C)c1=O`, the growth was 99.7% in [1]; 94.6% in experiment [2]; 103% in experiment [3]; 91.7% in [4]; 91.8% in [5]; 110% in experiment [6]. Further, the growth was 102% in experiment [7], 115% in experiment [8], 109% in [9] and 104% in [10].

As for `CN(C)c1ccc(/C=C\C2=[N+](C)c3ccccc3C2(C)C)cc1`, the growth in [1] is -3.85% (active); in experiment [2], 8.84% (active); in experiment [3], -1.45% (active); in experiment [4], 55%; in experiment [5], 27.8%; in [6], 4.49% (active). Moreover, the growth is 13.4% in experiment [7], 48.2% in [8], 14.6% in [9] and 15.7% in experiment [10].

Turning to `Nc1nc2c(c3ncccc13)C(c1cccc(Br)c1)Cc1ncccc1-2` (stereo not given), the growth in [1] is 3.12% (active); in experiment [2] it was 41%; in experiment [3] it was 34.4%; in experiment [4], 33.8%; in experiment [5], 35.2%; in experiment [6] it was 43%. Also, the growth is 41.4% in experiment [7], -14.9% (active) in [8], 8.84% (active) in [9] and 7.86% (active) in experiment [10].

`Cn1c(=O)c2[nH]c(C(O)C(O)C(O)C(O)CO)nc2n(C)c1=O` (stereo not given): the growth in experiment [1] is 104%; in experiment [2], 103%; in experiment [3] it was 107%; in experiment [4], 91.8%; in experiment [5] it was 103%; in [6], 106%. The growth in experiment [7] is 102%; in experiment [8] it was 106%; in experiment [9], 105%; in experiment [10], 103%.

Take `COc1cccc(-c2nc3sccn3c2-c2ccnc(NCCCNS(=O)(=O)c3ccccc3)c2)c1`: the growth in experiment [1] was 27.4%; in experiment [2], 42.7%; in [3], 31.4%; in [4] it was 9.36% (active); in [5], 88.2%; in [6], 26.9%. Besides, the growth in experiment [7] is 27.8%; in [8], 57.9%; in experiment [9], 12.3%; in experiment [10] it was 14.1%.

On to `CC[C@H](Nc1cc(C)nc(N)n1)c1nc2cccc(NCc3ccc(C(=O)NO)cc3)c2c(=O)n1-c1ccccc1`, for which the growth is 33.1% in [1]; 64.3% in experiment [2]; 29% in experiment [3]; 80.1% in experiment [4]; 32.1% in experiment [5]; 79.9% in experiment [6]. Further, the growth is 71.8% in experiment [7], -3.63% (active) in [8], -11% (active) in experiment [9] and -9.86% (active) in experiment [10].

For `Nc1nc2ccc(-c3nc4ccc5[nH]ncc5c4c4c3CCC4)cc2s1`, the growth in experiment [1] is 21.5%; in experiment [2], 19.4%; in experiment [3] it was 28.4%; in experiment [4] it was 14.7%; in [5], 22.3%; in experiment [6], 17.7%. In addition, the growth in experiment [7] is 1.07% (active); in experiment [8] it was -9.59% (active); in experiment [9], 17.3%; in experiment [10], 18.5%.

For `O=C(Nc1ccc(Oc2ccc(F)cc2)c(Cl)c1)c1cccnc1`, the growth in experiment [1] was 91.3%; in experiment [2], 81.9%; in experiment [3], 95.8%; in experiment [4], 80.9%; in [5], 97.7%; in experiment [6] it was 99.5%. Moreover, the growth was 86.9% in experiment [7], 70.8% in experiment [8], 101% in experiment [9] and 105% in experiment [10].

For `COc1cccc(/C=C\C(=O)c2ccccc2)c1`, the growth was 105% in experiment [1]; 90.7% in experiment [2]; 70.1% in experiment [3]; 60.2% in experiment [4]; 102% in [5]; 75% in experiment [6]. Besides, the growth was 66.6% in experiment [7], 93.8% in [8], 25.2% in experiment [9] and 28.8% in [10].
